This is an account of results in ChEMBL document CHEMBL2218924, “A broad activity screen in support of a chemogenomic map for kinase signalling research and drug discovery” (Biochem J, 2013).

The target in assay [1] is T1, Protein kinase C epsilon type (Homo sapiens) (UniProt Q02156).
T1 sequence (whole entry): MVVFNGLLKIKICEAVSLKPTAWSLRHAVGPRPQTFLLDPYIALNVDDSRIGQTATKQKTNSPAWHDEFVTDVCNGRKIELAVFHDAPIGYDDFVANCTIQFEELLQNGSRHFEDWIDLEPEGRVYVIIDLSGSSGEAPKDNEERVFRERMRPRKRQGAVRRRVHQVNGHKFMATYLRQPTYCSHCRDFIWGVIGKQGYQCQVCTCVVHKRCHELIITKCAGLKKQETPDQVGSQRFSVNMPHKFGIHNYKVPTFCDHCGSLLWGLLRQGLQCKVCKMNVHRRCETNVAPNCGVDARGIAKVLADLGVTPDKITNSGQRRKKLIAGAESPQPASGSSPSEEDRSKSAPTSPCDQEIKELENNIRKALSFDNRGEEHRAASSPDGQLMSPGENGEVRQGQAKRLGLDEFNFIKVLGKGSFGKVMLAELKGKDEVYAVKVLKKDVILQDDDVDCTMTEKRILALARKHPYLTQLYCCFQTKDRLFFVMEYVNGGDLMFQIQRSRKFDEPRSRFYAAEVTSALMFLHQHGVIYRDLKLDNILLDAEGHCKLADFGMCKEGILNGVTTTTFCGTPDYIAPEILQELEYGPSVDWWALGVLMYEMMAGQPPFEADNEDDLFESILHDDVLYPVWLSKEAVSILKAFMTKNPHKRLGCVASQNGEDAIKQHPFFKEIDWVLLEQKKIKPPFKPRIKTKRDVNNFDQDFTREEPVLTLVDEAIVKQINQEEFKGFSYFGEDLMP
The following applies: at 1 µM.

Assay [2] addresses T1, Protein kinase C epsilon type (Homo sapiens). The following applies: at 10 µM.

For orientation: residual activity means the signal under treatment as a percentage of the control signal. On to `O=c1cc(N2CCOCC2)oc2c1ccc1ccccc12`, for which the residual activity in assay [1] and in assay [2] was 87% in each case.

With `COc1ccc(Cl)cc1NC(=O)Nc1cc(C)nc2ccccc12`, the residual activity came to 82% in assay [1] and 97% in assay [2].

Turning to `Oc1cccc(-c2nc(N3CCOCC3)c3oc4ncccc4c3n2)c1`, the residual activity turned out to be 91% in assay [1] and 99% in assay [2].

For the molecule `NCCNc1ncc(C(N)=O)c(Nc2cccc(C(F)(F)F)c2)n1`, the residual activity in assay [1] was determined as 77%; in assay [2], 62%.

For the molecule `O=C(O)/C=C/c1cc(Br)c(Br)c(Br)c1Br`, the residual activity in assay [1] turned out to be 104%; in assay [2], 102%.

As to `Nc1ncnc2[nH]nc(Nc3ccc(F)cc3)c12`, the residual activity stood at 123% in assay [1] and 112% in assay [2].

Consider `O=C(Nc1nc2ccccc2n1CCN1CCOCC1)c1cccc([N+](=O)[O-])c1`, for which the residual activity in assay [1] came to 86%; in assay [2], 102%.

Consider `O=C(c1ccccc1)c1ccc(N2CCOCC2)cc1O`, for which the residual activity in assay [1] worked out at 89%; in assay [2], 95%.

Take `O=C1NC(=O)c2c1c1c3ccccc3[nH]c1n1cncc21`: the results for the residual activity in assay [1] and in assay [2] were 105% and 94%, respectively.

Consider `CN(C)S(=O)(=O)c1ccc2c(c1)/C(=C/c1cc3c([nH]1)CCCC3)C(=O)N2`, for which the residual activity in assay [1] came to 98%; in assay [2], 85%.

As to `O=C1NC(=O)C(c2c[nH]c3ccccc23)=C1c1c[nH]c2ccccc12`, the residual activity in assay [1] was determined as 63%; in assay [2], 21%.

As for `O=S(=O)(NCCNC/C=C/c1ccc(Br)cc1)c1cccc2cnccc12`, the residual activity in assay [2] turned out to be 76%.

For the molecule `Cn1sc(=O)n(Cc2ccccc2)c1=O`, the residual activity in assay [1] came out at 88%; in assay [2] it was 11%.

With `CC(C)(C)n1nc(Cc2cccc3ccccc23)c2c(N)ncnc21`, the residual activity was found to be 91% in assay [1] and 100% in assay [2].

For `CC(C)N(CCC(=O)c1ccc2ccccc2c1)Cc1ccccc1`, the residual activity in assay [1] is 83%.

In the case of `O=S(=O)(c1cccc2cnccc12)N1CCCNCC1`, the residual activity in assay [2] was 69%.

In the case of `O=c1cc(N2CCNCC2)oc2c(-c3ccccc3)cccc12`, the residual activity worked out at 93% in assay [1] and 98% in assay [2].

As to `CC(C)[C@H](CO)Nc1nc(Nc2cc(N)cc(Cl)c2)c2ncn(C(C)C)c2n1`, the residual activity in assay [1] turned out to be 100%; in assay [2], 98%.

On to `COc1ccc(-c2cnc3c(-c4ccsc4)cnn3c2)cc1`, for which the residual activity worked out at 86% in assay [1] and 100% in assay [2].

Turning to `CSc1nc(-c2ccc(F)cc2)c(-c2ccnc(NC(C)c3ccccc3)c2)[nH]1` (configuration not stated), the residual activity came out at 125% in assay [1] and 101% in assay [2].

Turning to `O=C1NC(=O)C(c2cn(CCCn3ccnc3)c3ccccc23)=C1Nc1ccccc1`, the residual activity was 21% in assay [1] and 3% in assay [2].

For the molecule `NC(=O)Nc1sc(-c2ccc(F)cc2)cc1C(N)=O`, the figures for the residual activity in assay [1] and in assay [2] were 102% and 94%, respectively.

As to `Nc1ncnc2c1c(-c1ccc(Oc3ccccc3)cc1)cn2C1CCCC1`, the residual activity in assay [1] and in assay [2] was 84% in each case.

As to `O=C1C(Cl)=C(N2C(=O)CCC2=O)C(=O)c2ccccc21`, the figures for the residual activity in assay [1] and in assay [2] were 90% and 26%, respectively.

As for `Nc1ncnc2c1cnn2-c1ccccc1`, the values for the residual activity in assay [1] and in assay [2] were 80% and 101%, respectively.

Regarding `COc1cc2nccc(Oc3ccc(NC(=S)NC(=O)c4ccccc4C)cc3)c2cc1OC`, the figures for the residual activity in assay [1] and in assay [2] were 85% and 88%, respectively.

As to `COc1ccc2c(c1)c(C1=C(c3c[nH]c4ccccc34)C(=O)NC1=O)cn2CCCN(C)C`, the residual activity in assay [1] was determined as 3%; in assay [2], 0%.

As for `CCOC(=O)c1c(C)[nH]c(/C=C2\C(=O)Nc3ccccc32)c1C`, the figures for the residual activity in assay [1] and in assay [2] were 83% and 88%, respectively.

With `O=C1Nc2ccc(Cl)cc2/C1=C/c1cc(Cl)c(O)c(Cl)c1`, the residual activity in assay [1] is 87%; in assay [2], 97%.

Turning to `CC(C)c1nn(-c2c(Cl)cccc2Cl)c2nc(Cc3ccc(OCCO)cc3)[nH]c(=O)c12`, the residual activity came to 99% in assay [1] and 82% in assay [2].

Take `Cc1cc(C)c(/C=C2\C(=O)Nc3ccccc32)[nH]1`: in assay [1], the residual activity turned out to be 82%.

As for `CCCC(=O)Oc1ccc2[nH]c(C(=O)c3cc4ccccc4[nH]3)cc2c1`, the residual activity in assay [1] turned out to be 85%; in assay [2] it was 93%.

On to `O=C(NC(NC(=S)Nc1ccc(F)c([N+](=O)[O-])c1)C(Cl)(Cl)Cl)C(c1ccccc1)c1ccccc1` (configuration not stated), for which the residual activity in assay [1] came to 84%; in assay [2], 96%.
